# Compound activity deposited in PubChem BioAssay by several laboratories.
# Shown are actives, neighbours in structure and some others; about 4.2% of the full set was active somewhere.
# Mtb FBA inh: inhibitors of M. tuberculosis fructose-bisphosphate aldolase; P9WQA3; inhibition, % at 1 µM; 360,000 tested, 2.3% active; AID 588726; purified M. tuberculosis FBA, fluorescence read-out; in the data active = inhibition above about 27%;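 note: 0% = vehicle and 100% = reference inhibitor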
# CCHFV vOTU inh: CCHFV vOTU protease inhibition. Pep-AMC fluorescence. inhibition, % at 11.5 µM. 370,000 tested, 0.55% active. AID 651958; note: 0% = vehicle wells with enzyme and 100% = no enzyme wells
# RecA splice inh: inhibitors of M. tuberculosis RecA intein splicing; cell-free RecA intein splicing, fluorescence; inhibition, % (no concentration beside the values); 290,000 tested, 0.75% active; in the data active = inhibition above about 30%;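 note: 0% = vehicle wells and 100% = reference inhibitor control wells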
# GDH-TPI counter: inhibits GDH-TPI coupling enzymes, artifact for Mtb FBA screen. GDH-TPI coupled enzyme counterscreen, NADH absorbance. inhibition, % at 4.8 µM. 360,000 tested, 1.2% active. AID 588335;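 note: 0% = DMSO wells and 100% = wells lacking the enzyme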
# Numbers without * were called inactive; i = inactive; nt = not tested or not shown; + = active, no number. Cut-off read from the data, not from the text of the source, unless noted: active = inhibition above about 30%; inactive = the rest.
SMILES,Mtb FBA inh,CCHFV vOTU inh,RecA splice inh,GDH-TPI counter
CN(C(=O)c1ccc(S(=O)(=O)c2cccc(Cl)c2)c([N+](=O)[O-])c1)C1CCCCC1,-3,-5,35*,3
COc1cc(OC)c(OC)cc1/C=N/NC(=S)NCCN1CCOCC1,14,-17,-2,24
Clc1ccccc1/C=C/c1ccnc2ccccc12,7,6,22,8
Cc1nc(N2CCOCC2)c2c(C)c(C(=O)Nc3ccc(F)cc3F)sc2n1,1,11,-1,38*
O=C1NC[C@@H](CCCCN2C[C@H](Cc3ccccc3)N(CC3CCCCC3)C(=O)C2=O)N(CC2CCCCC2)C1=O,nt,9,nt,nt
COc1ccc2[nH]c3c(=O)n(CCc4ccccc4)cnc3c2c1,95*,-21,-1,14
Cn1c(CNC(=O)c2ccccc2F)nnc1SCC(=O)Nc1nnc(C2CC2)s1,5,-16,6,7
CC(=O)Nc1nc2cc3c(cc2s1)OCCO3,5,-2,-3,0
Cn1c(NC(=O)c2ccccc2F)c(-c2cccs2)c(=O)c2ccccc21,0,3,-1,43*
CCOC(=O)c1cc2c(=O)n3ccccc3nc2n(Cc2ccco2)c1=NC(=O)c1ccccc1OC,+,-54,-301,24
Cc1cc(=O)n2[nH]c(-c3ccccc3)cc2n1,27,9,-2,-6
C/C(=N\NC(=O)c1ccc(N/N=C(\C)c2ccncc2)cc1)c1ccncc1,-4,16,-3,31*
Cn1c(=O)c2cc(NC(=O)OCCF)ccc2n1Cc1cccc(C(F)(F)F)c1,183*,-195,nt,5
Cn1nccc1C(=O)NC1CCCc2c1cnn2-c1cc(F)cc(F)c1 (centres undefined),+,9,3,8
CCOc1ccc2oc(C(=O)O)c(C)c2c1,18,-6,-3,2
CCCn1c(-c2ccc[nH]c2=O)nc2cc(C)c(C)cc21,115*,-66,-3,2
CCOC(=O)C1=CCC(c2ccc(N(CC)CC)cc2)N(S(=O)(=O)c2ccc(C)cc2)C1c1ccc([N+](=O)[O-])cc1 (centres undefined),nt,12,nt,nt
N#Cc1c(-c2cccnc2)c2c([nH]c1=O)-c1ccccc1OC2,+,-367,-449,14
COc1ccc(-c2c(C#Cc3ccsc3)c3cc(-c4cccc5[nH]ccc45)ccc3n2C)cc1,24,9,nt,17
Cc1ccc(C(=O)C(C)OC(=O)CN2C(=O)NC3(CCCC3)C2=O)cc1 (centres undefined),-2,4,2,-1
COc1nc2ccccc2nc1N1CC1,29*,-28,nt,nt
CCNC(=O)C1(C)CCCN(C(=O)C2(c3ccc(Cl)cc3)CCCC2)C1 (centres undefined),3,4,nt,10
CC(=O)OCCn1c([N+](=O)[O-])cnc1C=[N+]([O-])C1CCCCC1,-1,11,nt,29
COCc1cc(C)n(CC(=O)N/N=C/c2ccc(-c3ccc(Cl)c(C(=O)O)c3)o2)c(=O)c1C#N,5,17,-2,69*
COc1ccc(C(=O)NC2CCSc3ccccc32)cc1F (centres undefined),-1,10,nt,-3
SMILES,Mtb FBA inh,CCHFV vOTU inh,RecA splice inh,GDH-TPI counter
CC(NC(=O)OC(C)(C)C)C(=O)Oc1cc2oc(=O)cc(-c3ccccc3)c2cc1Cl (centres undefined),43*,nt,-70,20
O=C(O)CCCCCN1C(=O)/C(=C/c2cn(-c3ccccc3)nc2-c2cccs2)SC1=S,-11,-3,nt,2
COc1ccc(CNC(=O)COc2cc3c(c4oc(=O)cc(C)c24)CCC(C)(C)O3)c(OC)c1,34*,-13,nt,12
CS(=O)(=O)c1ccc2nc(NC(=O)c3cccc([N+](=O)[O-])c3)sc2c1,-2,16,-1,39*
O=C(NCc1ccco1)c1cc2ccc(O)cc2oc1=O,+,-236,i,5
O=C(Oc1ccc(-c2ccccc2)cc1)c1ccco1,0,9,nt,7
Nc1nc(NCCCN2CCOCC2)nc(NCc2ccccc2)c1[N+](=O)[O-],-2,-6,-5,50*
COc1cc(C2Nc3ccccc3NC3=C2C(=O)CC(c2ccc(OC)c(OC)c2)C3)ccc1O (centres undefined),0,0,1,44*
O=C(NCc1ccccn1)c1ccc(-c2ccccc2)cc1,5,7,3,3
CCC(=O)C1CCCN(C(=O)c2cccc(OC3CCN(S(C)(=O)=O)CC3)c2)C1 (centres undefined),3,nt,-3,4
CCCC(=O)Nc1nc2ccc(OC)cc2s1,0,3,-5,6
CCOC(=O)C(=NO)C1=CSC2=NNC(C)(C)N12,-3,11,nt,24
Cc1ccc(/C=N/NC(=O)c2ccncc2)o1,-4,3,-1,38*
COc1cccc(CNC(=O)c2nnn(CC(=O)Nc3cccc(C)c3)c2N)c1,1,9,2,-1
N#CCSc1ccc2nc(-c3ccccc3)cn2n1,134*,-86,-2,22
COc1ccc(NC(=S)NC(NC(=O)CCl)C(Cl)(Cl)Cl)c([N+](=O)[O-])c1 (centres undefined),-4,nt,55*,-3
O=C(O)CC(CC(=O)O)c1ccsc1,-1,-5,nt,8
Cc1occc1C(=O)N/N=C/c1cccc2ccccc12,-1,8,nt,20
Cc1cccc(C(=O)Nc2ccc(C(=O)N/N=C/c3ccc(C)o3)cc2)c1,-3,17,nt,41*
COC(=O)c1ccccc1-c1ccc(/C=N/NC(N)=O)o1,1,-6,-3,32*
CN(CCO)c1ccc2c(c1)Oc1ccccc1CN(Cc1cn(Cc3cccc(C(F)(F)F)c3)nn1)S2(=O)=O,nt,9,nt,nt
CC1CCCCN1Cc1nc2ccccc2c(=O)[nH]1 (centres undefined),2,1,0,6
O=Cc1c(Cl)nc2ccccn12,-6,6,-5,7
COCCCNC(=O)c1c(NC(=O)c2ccccc2Cl)n(Cc2ccccc2)c2nc3ccccc3nc12,9,-1,-6,12
Cn1c(-c2ccccc2)c(C(=O)CC#N)c2ccccc21,3,6,-1,-2
SMILES,Mtb FBA inh,CCHFV vOTU inh,RecA splice inh,GDH-TPI counter
CNc1ccc(-c2cccc(C(C)=O)c2)cn1,1,-10,nt,15
O=C(CN1CCN(c2cccc(Cl)c2)CC1)c1ccc(O)cc1O,1,18,-2,31*
O=C(O)CCN1C(=O)C2C3C=CC(C2C1=O)C1C(=O)N(CCC(=O)O)C(=O)C31 (centres undefined),3,8,-3,1
O=C1c2cccc3cccc(c23)C(=O)N1c1ccccc1Cl,25,-12,-1,33*
Cc1ccc2nc(/C(C#N)=C\c3cc(C)n(-c4cccc([N+](=O)[O-])c4)c3C)[nH]c2c1,0,3,2,32*
CC(C)OC(=O)c1cc(C(=O)c2cc(F)ccc2O)coc1=N,5,-8,-11,36*
Clc1cccc(-c2cccc3nccn23)c1,+,-104,nt,16
CCCn1c(O)c(N=NC(=O)c2ccco2)c2ccccc21,6,20,3,33*
